From article PMC4336329 (PLoS ONE, 2015)
About 14,000 (4.5%) of roughly 310,000 compounds showed an effect of 50% or more. Effects have a minus sign here. The list comes from a sample in which strong results are over-represented; it also holds similar structures and randomly drawn compounds.

target: human ether-à-go-go-related gene (hERG) potassium channel (human, UniProt Q12809); assay: primary screen, population patch clamp on CHO cells stably expressing hERG; higher = less effect of the substance
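Note: peak tail current of the secondary pulse compared with the same well before compound.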

Sequence of human ether-à-go-go-related gene (hERG) potassium channel (Q12809 whole entry, looked up): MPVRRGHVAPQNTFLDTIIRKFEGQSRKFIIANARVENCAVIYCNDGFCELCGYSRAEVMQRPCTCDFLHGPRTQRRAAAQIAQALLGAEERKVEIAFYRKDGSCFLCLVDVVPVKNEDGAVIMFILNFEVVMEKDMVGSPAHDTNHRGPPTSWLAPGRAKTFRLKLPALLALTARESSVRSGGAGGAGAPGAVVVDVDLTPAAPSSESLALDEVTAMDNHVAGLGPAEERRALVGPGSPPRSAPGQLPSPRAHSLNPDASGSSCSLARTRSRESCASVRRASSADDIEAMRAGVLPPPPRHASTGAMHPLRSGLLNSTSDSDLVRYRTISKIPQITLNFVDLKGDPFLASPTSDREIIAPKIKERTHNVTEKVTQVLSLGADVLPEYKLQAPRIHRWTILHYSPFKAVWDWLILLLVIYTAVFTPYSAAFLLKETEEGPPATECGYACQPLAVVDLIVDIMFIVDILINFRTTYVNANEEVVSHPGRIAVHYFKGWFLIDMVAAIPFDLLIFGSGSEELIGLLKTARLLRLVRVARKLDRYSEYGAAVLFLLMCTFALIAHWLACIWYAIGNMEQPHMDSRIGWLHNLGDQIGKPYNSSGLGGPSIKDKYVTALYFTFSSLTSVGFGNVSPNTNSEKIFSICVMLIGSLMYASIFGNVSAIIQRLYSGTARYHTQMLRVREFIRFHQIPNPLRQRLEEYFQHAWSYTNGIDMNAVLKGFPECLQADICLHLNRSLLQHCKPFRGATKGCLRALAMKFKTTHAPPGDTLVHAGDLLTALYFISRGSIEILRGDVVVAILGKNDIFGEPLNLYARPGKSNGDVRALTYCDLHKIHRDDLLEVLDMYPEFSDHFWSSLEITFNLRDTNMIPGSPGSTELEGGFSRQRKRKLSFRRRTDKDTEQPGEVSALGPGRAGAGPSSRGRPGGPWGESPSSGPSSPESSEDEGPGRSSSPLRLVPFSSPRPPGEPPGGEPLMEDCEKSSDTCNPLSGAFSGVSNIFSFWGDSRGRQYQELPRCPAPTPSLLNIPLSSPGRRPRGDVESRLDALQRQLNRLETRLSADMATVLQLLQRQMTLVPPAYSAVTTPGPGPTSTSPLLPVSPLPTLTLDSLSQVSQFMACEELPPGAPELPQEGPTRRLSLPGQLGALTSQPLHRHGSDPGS

Row | SMILES | hERG current change (%, negative = inhibition) at 10uM
1 | COc1ccccc1NC(=S)NNC(=O)c1ccccc1 | -1.04%
2 | CC(C)n1nc(C(=O)Oc2ccc(Cl)cc2)c2ccccc2c1=O | 5.39%
3 | O=C(CN(c1ccccc1)S(=O)(=O)c1ccccc1)N1CCOCC1 | 4.9%
4 | C=CCOc1ccccc1CN1CCC(n2nccc2NC(=O)C2CCOC2)CC1 (stereo not shown) | -21.5%
5 | COc1ccc(/C=N/OCC(=O)N2CC3(C)CC2CC(C)(C)C3)cc1OC (stereo not shown) | -3.72%
6 | Cc1ccc(S(=O)(=O)N2CCCC2)cc1C(=O)N1CCN(Cc2ccccc2)CC1 | -8.29%
7 | Cn1c(=O)c2c(nc(CN3CCN(Cc4ccccc4)CC3)n2CCN2CCOCC2)n(C)c1=O | -17.6%
8 | CCCCCCCCCCOC(=O)Cn1c(COc2ccc(Cl)cc2)[n+](C)c2ccccc21.[Cl-] | -76.2%
9 | Cc1cc(F)ccc1N1CCC(N2CCN(C)C(CCO)C2)CC1 (stereo not shown) | 22.1%
10 | CCOC(=O)CNC(=O)c1ccc(Br)s1 | -9.48%
11 | CC(C)(C)SCCNC(=O)CN1C(=O)c2ccccc2S1(=O)=O | -5.6%
12 | COc1ccc2c(c1)C1NC(=S)N[C@@](C)(O2)C1C(=O)Nc1ccccc1 (stereo partly shown) | -3.49%
13 | O=C(O)C1=CC2c3ccccc3C1c1ccccc12 | 17.4%
14 | COc1cc(SC)ccc1C(=O)N1CCN(c2ccccc2OC)CC1 | -24.5%
15 | CCCCCOC(=O)Cn1c(=O)oc2ccccc21 | 0.0173%
16 | COc1ccccc1CNC(=O)Cn1cnnn1 | 14.5%
17 | COc1ccc(CC(=O)Nc2cccc(-c3ccc4nnc(C)n4n3)c2)cc1 | -54.1%
18 | Cc1ccc(C(=O)CSc2cc(C)[nH]c(=O)n2)cc1 | 6.76%
19 | CN(Cc1nccs1)C(=O)C1CCC(=O)N(CCc2cccc(F)c2)C1 (stereo not shown) | -12.4%
20 | COc1ccc(-n2c(NCCN(C)C)nc3sc4c(c3c2=O)CCCCC4)cc1 | -72.7%
21 | O=C(NC(=S)Nc1cccc(Cl)c1N1CCCCC1)c1cccs1 | 22.7%
22 | O=C(Nc1ccccn1)c1ccc2c(c1)S(=O)(=O)c1ccccc1C2=O | 6.46%

Row | SMILES | hERG current change (%, negative = inhibition) at 10uM
23 | CSc1ccc(/C=C(\NC(=O)c2ccco2)C(=O)N2CCCCC2)cc1 | -29.6%
24 | O=C(c1ccc(OC2CCN(C/C=C/c3ccc(F)cc3)CC2)cc1)N1CCCCC1 | -64.9%
25 | Cc1ncc([N+](=O)[O-])n1CC(=O)Nc1ccc(F)cc1F | 13.3%
26 | CC(=O)N1CCN(c2ccccc2NC(=O)c2ccc(-c3cccc([N+](=O)[O-])c3)o2)CC1 | -75.4%
27 | CCOC(=O)C1CCN(S(=O)(=O)c2cccc(-c3cn4cccnc4n3)c2)CC1 | -24.7%
28 | COc1ccc(C(CC(=O)c2ccccc2)S(=O)(=O)c2ccc(C)cc2)cc1 (stereo not shown) | 12.8%
29 | O=S(=O)(c1ccc(Oc2ccc(Cl)cc2)c(S(=O)(=O)N2CCCCC2)c1)N1CCCCC1 | -10.1%
30 | CCn1cc(CN(C)C(=O)/C=C/c2ccc([N+](=O)[O-])cc2)c(C)n1 | -59.4%
31 | Cc1ccccc1-c1nc(CN2CCC(C(=O)O)CC2)c(C)o1 | -18.6%
32 | CC(Sc1ncn[nH]1)C(=O)Nc1ccc(Cl)cn1 (stereo not shown) | 2.06%
33 | CCn1c(SCC(=O)Nc2nc(-c3ccccc3)cs2)nnc1-c1ccccc1O | -20.8%
34 | CSCC[C@H](NC(=O)[C@@H]1CSC2c3ccccc3C(=O)N21)C(=O)N1CCC[C@H]1CO (stereo partly shown) | 1.52%
35 | O=C(NCCc1ccccc1)c1ccccc1SCC(=O)N1CCCC1 | -51.3%
36 | COCC1CCN(C(=O)c2ccc3oc(Cc4ccccc4)nc3c2)C1 (stereo not shown) | -0.23%
37 | CCOC(=O)c1[nH]c(C)c(C(=O)N(C)C)c1C | 4.87%
38 | COCCNC(=O)c1ccc2c(Cl)c3c(nc2c1)CCC3 | -30.2%
39 | COc1ccc(C(=O)N/N=C(\C)c2ccc3c(c2)C2C=CCC2C(c2ccccc2)N3)cc1 (stereo not shown) | -1.79%
40 | Cl.c1ccc2c(N3CCOCC3)nc(N3CCOCC3)nc2c1 | -19.4%
41 | CN(Cc1nccn1C)C(=O)C1CCC(=O)N(CCc2ccc(Cl)cc2)C1 (stereo not shown) | -53.8%
42 | O=C(NNS(=O)(=O)c1ccc([N+](=O)[O-])cc1)c1ccc([N+](=O)[O-])cc1 | 28.6%
43 | Cl.OCCNc1nc(Nc2ccccc2)nc2ccccc12 | -35%
44 | O=C(CCCn1c(=O)c2sccc2n(CC(=O)NCc2ccco2)c1=O)NCc1ccco1 | -6.69%

Row | SMILES | hERG current change (%, negative = inhibition) at 10uM
45 | Cc1ccc(NC(=O)CCS(=O)(=O)c2cc3c(cc2Cl)NC(=O)CO3)cc1 | -17.4%
46 | Cc1cc(C)cc(C(=O)NCCCc2ccccc2)c1 | -4.26%
47 | CN(CC(=O)NCc1ccccc1)Cc1ccc(Cl)cc1 | -22.9%
48 | CCN(CC)C(=O)CSc1nnc(-c2ccccn2)n1-c1ccc(C)c(C)c1 | -24.8%
49 | COc1ccc(C(=O)Nc2ccccc2C(=O)N2CCOCC2)cc1Br | -17.3%
50 | Cn1c(=O)c2c(nc(CN3CCN(Cc4ccccc4)CC3)n2Cc2cccc(Cl)c2)n(C)c1=O | -59.2%
51 | N/C(Cc1nc(-c2ccc(F)cc2)cs1)=N\O | 13.7%
52 | CCOc1ccc2c(c1)C(N(CCN1CCOCC1)C(=O)Nc1ccccc1)CC(C)(C)O2 (stereo not shown) | -19.1%
53 | CCOC(=O)c1ccc(NC(=O)CCc2nnc3ccc(N4CCCC4)nn23)cc1 | 5.84%
54 | Cc1ccc(NC(=S)NC2CC3CCCC(C2)N3Cc2cccs2)cc1 (stereo not shown) | -56.5%
55 | CN(Cc1ccon1)C(=O)C1CCC(=O)N(Cc2ccc(Cl)cc2)C1 (stereo not shown) | -40.9%
56 | CC1Sc2ccc(S(=O)(=O)NCc3ccccc3)cc2NC1=O (stereo not shown) | 1.74%
57 | CC(=O)c1ccc(OCC(O)CN2CCN(Cc3ccccc3)CC2)cc1.Cl (stereo not shown) | -48.2%
58 | COCCCn1c(=N)c(C(=O)NCc2ccc3c(c2)OCO3)cc2c(=O)n3ccccc3nc21 | -83.5%
59 | CCCCCCCCCCOC(=O)Cn1c(COc2cccc(C)c2)[n+](C)c2ccccc21.[Cl-] | -76%
60 | CC1=C(C#N)C(c2ccccc2)C2=C(N1)c1ccccc1C2=O (stereo not shown) | 1.22%
61 | CC(C)N(Cc1nc(-c2ccc(Cl)cc2)no1)Cc1nccn1C | -50.4%
62 | CNC(=S)N1CCN(c2nc(-c3ccc(Cl)cc3)cs2)CC1 | 14.7%
63 | Cc1c(C#N)c(NC(=O)CCl)n(Cc2ccccc2)c1C | 31.1%
64 | Cc1ccccc1C(=O)NCCc1nnc(SCC(=O)Nc2nc(-c3ccccc3)cs2)n1C | 7.36%
65 | CCN(CC)S(=O)(=O)c1ccc(S(=O)(=O)N(CC(=O)Nc2ccccc2)CC2CCCO2)cc1 (stereo not shown) | -18.6%
66 | O=[N+]([O-])c1cccnc1NCCc1ccccc1 | -18.9%

Row | SMILES | hERG current change (%, negative = inhibition) at 10uM
67 | O=C(CN1CCOCC1)N/N=C/c1ccco1 | 17.1%
68 | CN1CCN(C(=O)C2=C[C@H](c3coc4ccccc4c3=O)C[C@H](OCc3ccc(CO)cc3)O2)CC1 | -41.1%
69 | CCOC(=O)N1CCN(C(=O)C2CCN(Cc3nc(-c4ccccc4C)oc3C)CC2)CC1 | -58.3%
70 | O=C1CNC(=O)/C1=C/c1ccc(Br)cc1 | 16.7%
71 | CC12CCC(=O)N1C(C(=O)OCc1c(Cl)cccc1Cl)CS2 (stereo not shown) | -4.54%
72 | Br.CCn1c(=N)n(CC(=O)c2ccc(Cl)c(Cl)c2)c2ccccc21 | -51.4%
73 | CCn1cc(CN2CCN(CCC(C)C)C(CCO)C2)c2ccccc21 (stereo not shown) | -31.9%
74 | CCN(CC)C(=O)c1cc2c(=O)n3cccc(C)c3nc2s1 | 15.5%
75 | CC(=O)OC[C@]1(OC(C)=O)C[C@@]23CC[C@H]4[C@@](C)(CCC[C@@]4(C)C(=O)O)[C@@H]2CC[C@@H]1C3 | 4.84%
76 | CC(C)CCn1nnnc1CN1CCN(C(=O)c2ccco2)CC1.Cl | 16.8%
77 | COc1ccc(C2=NS(=O)(=O)N(C)C(C(=O)N3CCCCC3)=C2)cc1OC | -4.54%
78 | CCN1/C(=C/c2ccc3ccc(C)cc3[n+]2CC)Sc2ccccc21.[I-] | -81.1%
79 | O=Cc1c(Sc2ccccc2)nc2ccccn2c1=O | -0.892%
80 | COc1ccc(Cl)cc1NC(=S)NC(=O)c1ccco1 | -31.5%
81 | CCCCC(CC(O)COCCC)C(=O)NN (stereo not shown) | 16.1%
82 | CCOc1ccc2[nH]c3c(NCCO)ncnc3c2c1 | 23.1%
83 | COc1cccc(-c2cc(C(=O)Nc3ccccc3)c3ccccc3n2)c1 | 8.07%
84 | Cn1[nH]c(-c2ccccc2)c(/C=N/O)c1=O | -15.1%
85 | COC(=O)C1=C(C)N(Cc2ccccc2)C(=NCCc2ccccn2)N[C@H]1c1cccc(F)c1 | -60.4%
